Data taken from article PMC11006913.

Experiments:
Experiment in all cases: PBM; 200 nM protein, PBS
Settings in all cases: dsDNA, one strand shown
[1] = molecular target: PRRX1 (Homo sapiens, UniProt P54821 80-166, F113S)
[2] = molecular target: VAX1 (Homo sapiens, UniProt Q5SQQ9 86-172)
[3] = molecular target: PRRX1 (Homo sapiens, UniProt P54821 80-166)
[4] = molecular target: HOXA2 (Homo sapiens, UniProt O43364 129-215, R185T)
[5] = molecular target: HOXA2 (Homo sapiens, UniProt O43364 129-215, R185K)
[6] = molecular target: HOXA2 (Homo sapiens, UniProt O43364 129-215, Y150S)
[7] = molecular target: HOXA2 (Homo sapiens, UniProt O43364 129-215)
[8] = molecular target: PITX2 (Homo sapiens, UniProt Q99697 72-157)
[9] = molecular target: PROP1 (Homo sapiens, UniProt O75360 56-141)
[10] = molecular target: PROP1 (Homo sapiens, UniProt O75360 56-141, R99H)
[11] = molecular target: PROP1 (Homo sapiens, UniProt O75360 56-141, F88S)
[12] = molecular target: ALX1 (Homo sapiens, UniProt Q15699 118-204, L144V)
[13] = molecular target: ALX3 (Homo sapiens, UniProt O95076 139-225, N203Q)
[14] = molecular target: ALX1 (Homo sapiens, UniProt Q15699 118-204, L144R)
[15] = molecular target: ALX3 (Homo sapiens, UniProt O95076 139-225)
[16] = molecular target: ALX3 (Homo sapiens, UniProt O95076 139-225, L168Q)
[17] = molecular target: ALX3 (Homo sapiens, UniProt O95076 139-225, L168V)
[18] = molecular target: ALX1 (Homo sapiens, UniProt Q15699 118-204)
[19] = molecular target: ALX3 (Homo sapiens, UniProt O95076 139-225, N203S)
[20] = molecular target: SHOX (Homo sapiens, UniProt O15266 103-189, R173C)
[21] = molecular target: MSX2 (Homo sapiens, UniProt P35548 130-214, R199I)
[22] = molecular target: MSX2 (Homo sapiens, UniProt P35548 130-214)
[23] = molecular target: MSX2 (Homo sapiens, UniProt P35548 130-214, F161Y)
[24] = molecular target: VAX1 (Homo sapiens, UniProt Q5SQQ9 86-172, T142I)
[25] = molecular target: VAX1 (Homo sapiens, UniProt Q5SQQ9 86-172, K157R)
[26] = molecular target: HOXB6 (Homo sapiens, UniProt P17509 132-218, K202E)
[27] = molecular target: HOXB6 (Homo sapiens, UniProt P17509 132-218)
HOXB6 (Homo sapiens, UniProt P17509 132-218), sequence (P17509 132-218): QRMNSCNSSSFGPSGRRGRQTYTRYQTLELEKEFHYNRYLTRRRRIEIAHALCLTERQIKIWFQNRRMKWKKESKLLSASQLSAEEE

PROP1 (Homo sapiens, UniProt O75360 56-141), sequence (O75360 56-141): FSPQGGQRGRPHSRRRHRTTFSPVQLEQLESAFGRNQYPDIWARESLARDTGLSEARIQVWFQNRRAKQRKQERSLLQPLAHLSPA
PROP1 (Homo sapiens, UniProt O75360 56-141, R99H), sequence (O75360 56-141 R99H): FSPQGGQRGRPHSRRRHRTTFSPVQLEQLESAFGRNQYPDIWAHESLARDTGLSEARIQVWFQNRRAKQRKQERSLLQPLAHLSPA
PRRX1 (Homo sapiens, UniProt P54821 80-166), sequence (P54821 80-166): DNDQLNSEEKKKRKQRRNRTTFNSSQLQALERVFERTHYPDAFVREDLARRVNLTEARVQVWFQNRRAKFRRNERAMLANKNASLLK
PROP1 (Homo sapiens, UniProt O75360 56-141, F88S), sequence (O75360 56-141 F88S): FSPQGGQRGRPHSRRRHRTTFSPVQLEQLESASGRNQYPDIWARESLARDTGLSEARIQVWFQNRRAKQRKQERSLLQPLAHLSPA
PRRX1 (Homo sapiens, UniProt P54821 80-166, F113S), sequence (P54821 80-166 F113S): as the sequence (P54821 80-166) above, with F34S counted along it
VAX1 (Homo sapiens, UniProt Q5SQQ9 86-172), sequence (Q5SQQ9 86-172): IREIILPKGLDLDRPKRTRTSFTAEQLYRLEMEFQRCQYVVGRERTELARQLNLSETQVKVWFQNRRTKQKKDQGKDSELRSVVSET
ALX1 (Homo sapiens, UniProt Q15699 118-204), sequence (Q15699 118-204): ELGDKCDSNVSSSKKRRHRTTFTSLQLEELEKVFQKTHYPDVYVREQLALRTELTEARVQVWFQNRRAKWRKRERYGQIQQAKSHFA
ALX3 (Homo sapiens, UniProt O95076 139-225), sequence (O95076 139-225): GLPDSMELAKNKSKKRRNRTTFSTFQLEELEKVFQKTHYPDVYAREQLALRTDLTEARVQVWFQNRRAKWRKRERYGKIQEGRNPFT
ALX3 (Homo sapiens, UniProt O95076 139-225, N203Q), sequence (O95076 139-225 N203Q): as the sequence (O95076 139-225) above, with N65Q counted along it
VAX1 (Homo sapiens, UniProt Q5SQQ9 86-172, K157R), sequence (Q5SQQ9 86-172 K157R): as the sequence (Q5SQQ9 86-172) above, with K72R counted along it
ALX1 (Homo sapiens, UniProt Q15699 118-204, L144V), sequence (Q15699 118-204 L144V): as the sequence (Q15699 118-204) above, with L27V counted along it
HOXB6 (Homo sapiens, UniProt P17509 132-218, K202E), sequence (P17509 132-218 K202E): as the sequence (P17509 132-218) above, with K71E counted along it
MSX2 (Homo sapiens, UniProt P35548 130-214), sequence (P35548 130-214): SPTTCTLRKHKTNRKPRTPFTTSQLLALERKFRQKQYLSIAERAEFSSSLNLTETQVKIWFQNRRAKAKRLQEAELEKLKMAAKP
ALX3 (Homo sapiens, UniProt O95076 139-225, L168V), sequence (O95076 139-225 L168V): as the sequence (O95076 139-225) above, with L30V counted along it
MSX2 (Homo sapiens, UniProt P35548 130-214, F161Y), sequence (P35548 130-214 F161Y): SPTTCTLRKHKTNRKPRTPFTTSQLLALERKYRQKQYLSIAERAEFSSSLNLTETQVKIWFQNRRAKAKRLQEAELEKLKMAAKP
HOXA2 (Homo sapiens, UniProt O43364 129-215, R185T), sequence (O43364 129-215 R185T): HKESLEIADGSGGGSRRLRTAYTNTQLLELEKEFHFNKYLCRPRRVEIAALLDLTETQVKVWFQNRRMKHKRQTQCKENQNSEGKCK
ALX3 (Homo sapiens, UniProt O95076 139-225, N203S), sequence (O95076 139-225 N203S): as the sequence (O95076 139-225) above, with N65S counted along it
VAX1 (Homo sapiens, UniProt Q5SQQ9 86-172, T142I), sequence (Q5SQQ9 86-172 T142I): as the sequence (Q5SQQ9 86-172) above, with T57I counted along it
MSX2 (Homo sapiens, UniProt P35548 130-214, R199I), sequence (P35548 130-214 R199I): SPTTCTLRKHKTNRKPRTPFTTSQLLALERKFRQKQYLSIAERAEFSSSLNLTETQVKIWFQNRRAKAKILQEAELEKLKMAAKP
HOXA2 (Homo sapiens, UniProt O43364 129-215, Y150S), sequence (O43364 129-215 Y150S): as the sequence (O43364 129-215 R185T) above, with Y22S, T57R counted along it
ALX1 (Homo sapiens, UniProt Q15699 118-204, L144R), sequence (Q15699 118-204 L144R): as the sequence (Q15699 118-204) above, with L27R counted along it
HOXA2 (Homo sapiens, UniProt O43364 129-215, R185K), sequence (O43364 129-215 R185K): as the sequence (O43364 129-215 R185T) above, with T57K counted along it
HOXA2 (Homo sapiens, UniProt O43364 129-215), sequence (O43364 129-215): as the sequence (O43364 129-215 R185T) above, with T57R counted along it
SHOX, sequence (O15266 103-189 R173C): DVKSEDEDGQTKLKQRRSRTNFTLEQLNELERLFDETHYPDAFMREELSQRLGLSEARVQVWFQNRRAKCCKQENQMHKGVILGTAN
ALX3 (Homo sapiens, UniProt O95076 139-225, L168Q), sequence (O95076 139-225 L168Q): as the sequence (O95076 139-225) above, with L30Q counted along it

## AGTGGTAA
[1]
  binding signal: 10 upbm affinity estimate (log intensity, higher = more binding, comparable within an allelic series)
[2]
  binding signal: 9.41 upbm affinity estimate (log intensity, higher = more binding, comparable within an allelic series)
[3]
  binding signal: 11.2 upbm affinity estimate (log intensity, higher = more binding, comparable within an allelic series)

## CAGGCCGC
[1]
  binding signal: 9.29 upbm affinity estimate (log intensity, higher = more binding, comparable within an allelic series)
[4]
  binding signal: 7.44 upbm affinity estimate (log intensity, higher = more binding, comparable within an allelic series)
[5]
  binding signal: 10.3 upbm affinity estimate (log intensity, higher = more binding, comparable within an allelic series)
[6]
  binding signal: 10.4 upbm affinity estimate (log intensity, higher = more binding, comparable within an allelic series)
[3]
  binding signal: 9.35 upbm affinity estimate (log intensity, higher = more binding, comparable within an allelic series)
[7]
  binding signal: 7.49 upbm affinity estimate (log intensity, higher = more binding, comparable within an allelic series)

## CGGAACCG
[1]
  binding signal: 9.35 upbm affinity estimate (log intensity, higher = more binding, comparable within an allelic series)
[8]
  binding signal: 7.68 upbm affinity estimate (log intensity, higher = more binding, comparable within an allelic series)
[3]
  binding signal: 9.26 upbm affinity estimate (log intensity, higher = more binding, comparable within an allelic series)

## GCCCGTCC
[1]
  binding signal: 9.26 upbm affinity estimate (log intensity, higher = more binding, comparable within an allelic series)
[9]
  binding signal: 6.49 upbm affinity estimate (log intensity, higher = more binding, comparable within an allelic series)
[10]
  binding signal: 6.5 upbm affinity estimate (log intensity, higher = more binding, comparable within an allelic series)
[11]
  binding signal: 6.38 upbm affinity estimate (log intensity, higher = more binding, comparable within an allelic series)
[3]
  binding signal: 8.92 upbm affinity estimate (log intensity, higher = more binding, comparable within an allelic series)

## ACCGAGGG
[1]
  binding signal: 8.94 upbm affinity estimate (log intensity, higher = more binding, comparable within an allelic series)
[12]
  binding signal: 6.46 upbm affinity estimate (log intensity, higher = more binding, comparable within an allelic series)
[13]
  binding signal: 7.64 upbm affinity estimate (log intensity, higher = more binding, comparable within an allelic series)
[14]
  binding signal: 6.47 upbm affinity estimate (log intensity, higher = more binding, comparable within an allelic series)
[15]
  binding signal: 7.78 upbm affinity estimate (log intensity, higher = more binding, comparable within an allelic series)
[16]
  binding signal: 7.65 upbm affinity estimate (log intensity, higher = more binding, comparable within an allelic series)
[17]
  binding signal: 7.64 upbm affinity estimate (log intensity, higher = more binding, comparable within an allelic series)
[18]
  binding signal: 6.38 upbm affinity estimate (log intensity, higher = more binding, comparable within an allelic series)
[19]
  binding signal: 7.63 upbm affinity estimate (log intensity, higher = more binding, comparable within an allelic series)
[3]
  binding signal: 9.32 upbm affinity estimate (log intensity, higher = more binding, comparable within an allelic series)

## AATTATGC
[1]
  binding signal: 11.1 upbm affinity estimate (log intensity, higher = more binding, comparable within an allelic series)
[20]
  binding signal: 9.27 upbm affinity estimate (log intensity, higher = more binding, comparable within an allelic series)

## CGGCACCG
[1]
  binding signal: 9.31 upbm affinity estimate (log intensity, higher = more binding, comparable within an allelic series)
[21]
  binding signal: 9.48 upbm affinity estimate (log intensity, higher = more binding, comparable within an allelic series)
[8]
  binding signal: 7.77 upbm affinity estimate (log intensity, higher = more binding, comparable within an allelic series)
[22]
  binding signal: 9.42 upbm affinity estimate (log intensity, higher = more binding, comparable within an allelic series)
[23]
  binding signal: 9.54 upbm affinity estimate (log intensity, higher = more binding, comparable within an allelic series)
[3]
  binding signal: 9.57 upbm affinity estimate (log intensity, higher = more binding, comparable within an allelic series)

## CCGTGTCC
[1]
  binding signal: 9.3 upbm affinity estimate (log intensity, higher = more binding, comparable within an allelic series)
[2]
  binding signal: 6.98 upbm affinity estimate (log intensity, higher = more binding, comparable within an allelic series)
[24]
  binding signal: 7.18 upbm affinity estimate (log intensity, higher = more binding, comparable within an allelic series)
[3]
  binding signal: 9.13 upbm affinity estimate (log intensity, higher = more binding, comparable within an allelic series)
[25]
  binding signal: 6.99 upbm affinity estimate (log intensity, higher = more binding, comparable within an allelic series)

## GAGCGGCC
[1]
  binding signal: 9.25 upbm affinity estimate (log intensity, higher = more binding, comparable within an allelic series)
[9]
  binding signal: 6.83 upbm affinity estimate (log intensity, higher = more binding, comparable within an allelic series)
[10]
  binding signal: 6.8 upbm affinity estimate (log intensity, higher = more binding, comparable within an allelic series)
[11]
  binding signal: 6.52 upbm affinity estimate (log intensity, higher = more binding, comparable within an allelic series)
[3]
  binding signal: 9.59 upbm affinity estimate (log intensity, higher = more binding, comparable within an allelic series)

## GCCGGACC
[1]
  binding signal: 9.13 upbm affinity estimate (log intensity, higher = more binding, comparable within an allelic series)
[26]
  binding signal: 8.9 upbm affinity estimate (log intensity, higher = more binding, comparable within an allelic series)
[3]
  binding signal: 9.39 upbm affinity estimate (log intensity, higher = more binding, comparable within an allelic series)
[27]
  binding signal: 8.93 upbm affinity estimate (log intensity, higher = more binding, comparable within an allelic series)

## ACTGTTAT
[1]
  binding signal: 10.2 upbm affinity estimate (log intensity, higher = more binding, comparable within an allelic series)
[9]
  binding signal: 8.21 upbm affinity estimate (log intensity, higher = more binding, comparable within an allelic series)
[10]
  binding signal: 7.73 upbm affinity estimate (log intensity, higher = more binding, comparable within an allelic series)
[11]
  binding signal: 7.48 upbm affinity estimate (log intensity, higher = more binding, comparable within an allelic series)
[3]
  binding signal: 11.4 upbm affinity estimate (log intensity, higher = more binding, comparable within an allelic series)
